# According to ChEMBL document CHEMBL2218924, “A broad activity screen in support of a chemogenomic map for kinase signalling research and drug discovery” (Biochem J, 2013):
# How the values were obtained:
# [1] = target: T1, Ephrin type-B receptor 1 (Homo sapiens) (UniProt P54762); details: at 10 µM
# T1 sequence (whole entry): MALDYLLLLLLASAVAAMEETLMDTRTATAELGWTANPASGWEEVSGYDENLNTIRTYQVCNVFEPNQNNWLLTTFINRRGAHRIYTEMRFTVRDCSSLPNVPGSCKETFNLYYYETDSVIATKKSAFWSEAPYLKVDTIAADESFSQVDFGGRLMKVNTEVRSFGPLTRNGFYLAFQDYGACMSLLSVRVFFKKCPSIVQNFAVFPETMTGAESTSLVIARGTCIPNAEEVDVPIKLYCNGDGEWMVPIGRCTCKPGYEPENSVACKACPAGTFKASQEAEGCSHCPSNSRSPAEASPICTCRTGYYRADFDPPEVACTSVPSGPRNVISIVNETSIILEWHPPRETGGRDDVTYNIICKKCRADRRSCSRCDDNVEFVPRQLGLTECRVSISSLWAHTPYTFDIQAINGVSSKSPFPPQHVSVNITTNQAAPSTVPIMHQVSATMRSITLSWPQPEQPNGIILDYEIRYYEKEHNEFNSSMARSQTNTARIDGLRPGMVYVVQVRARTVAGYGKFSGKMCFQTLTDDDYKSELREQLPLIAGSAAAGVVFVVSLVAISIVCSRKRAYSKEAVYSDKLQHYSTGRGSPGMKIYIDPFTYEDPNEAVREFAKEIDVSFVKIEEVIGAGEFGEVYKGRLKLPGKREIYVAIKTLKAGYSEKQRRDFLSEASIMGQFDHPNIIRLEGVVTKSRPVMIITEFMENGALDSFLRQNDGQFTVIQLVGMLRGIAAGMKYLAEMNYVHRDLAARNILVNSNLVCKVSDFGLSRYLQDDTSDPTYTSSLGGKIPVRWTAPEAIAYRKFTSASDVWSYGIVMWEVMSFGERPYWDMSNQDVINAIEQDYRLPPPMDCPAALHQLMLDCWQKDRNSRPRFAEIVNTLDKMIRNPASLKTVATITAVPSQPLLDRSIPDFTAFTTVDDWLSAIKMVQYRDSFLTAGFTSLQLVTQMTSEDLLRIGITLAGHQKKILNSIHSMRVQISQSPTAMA
# [2] = target: T2, Ephrin type-B receptor 2 (Homo sapiens) (UniProt P29323); details: at 1 µM
# T2 sequence (whole entry): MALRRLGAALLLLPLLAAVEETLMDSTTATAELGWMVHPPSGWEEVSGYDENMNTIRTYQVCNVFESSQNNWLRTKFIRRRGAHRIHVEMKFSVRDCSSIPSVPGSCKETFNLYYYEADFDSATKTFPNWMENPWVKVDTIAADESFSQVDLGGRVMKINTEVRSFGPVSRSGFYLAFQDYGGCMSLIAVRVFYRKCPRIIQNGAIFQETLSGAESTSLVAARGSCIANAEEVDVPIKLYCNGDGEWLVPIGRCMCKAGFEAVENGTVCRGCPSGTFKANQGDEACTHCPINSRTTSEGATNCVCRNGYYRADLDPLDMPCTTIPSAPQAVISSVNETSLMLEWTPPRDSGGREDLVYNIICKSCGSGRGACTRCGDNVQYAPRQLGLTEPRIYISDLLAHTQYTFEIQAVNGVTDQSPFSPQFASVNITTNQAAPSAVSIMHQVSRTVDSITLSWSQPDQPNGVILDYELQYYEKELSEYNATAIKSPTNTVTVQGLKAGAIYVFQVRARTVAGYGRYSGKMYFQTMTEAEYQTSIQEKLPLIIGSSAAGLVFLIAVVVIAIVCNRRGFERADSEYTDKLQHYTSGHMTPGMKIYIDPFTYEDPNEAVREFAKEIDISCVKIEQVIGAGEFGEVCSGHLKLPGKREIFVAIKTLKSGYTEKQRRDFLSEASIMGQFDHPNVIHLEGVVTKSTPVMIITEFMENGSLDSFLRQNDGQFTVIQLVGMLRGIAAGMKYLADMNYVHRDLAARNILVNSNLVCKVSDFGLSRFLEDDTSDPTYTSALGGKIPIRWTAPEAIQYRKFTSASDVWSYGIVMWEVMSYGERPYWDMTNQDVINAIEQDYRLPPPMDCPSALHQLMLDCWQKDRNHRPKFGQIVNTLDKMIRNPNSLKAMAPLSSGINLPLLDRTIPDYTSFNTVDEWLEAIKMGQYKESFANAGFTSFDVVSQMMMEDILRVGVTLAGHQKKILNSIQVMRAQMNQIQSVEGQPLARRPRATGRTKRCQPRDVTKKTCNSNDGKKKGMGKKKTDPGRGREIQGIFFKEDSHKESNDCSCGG
# [3] = target: T2, Ephrin type-B receptor 2 (Homo sapiens); details: at 10 µM
# [4] = target: T3, Ephrin type-B receptor 3 (Homo sapiens) (UniProt P54753); details: at 1 µM
# T3 sequence (whole entry): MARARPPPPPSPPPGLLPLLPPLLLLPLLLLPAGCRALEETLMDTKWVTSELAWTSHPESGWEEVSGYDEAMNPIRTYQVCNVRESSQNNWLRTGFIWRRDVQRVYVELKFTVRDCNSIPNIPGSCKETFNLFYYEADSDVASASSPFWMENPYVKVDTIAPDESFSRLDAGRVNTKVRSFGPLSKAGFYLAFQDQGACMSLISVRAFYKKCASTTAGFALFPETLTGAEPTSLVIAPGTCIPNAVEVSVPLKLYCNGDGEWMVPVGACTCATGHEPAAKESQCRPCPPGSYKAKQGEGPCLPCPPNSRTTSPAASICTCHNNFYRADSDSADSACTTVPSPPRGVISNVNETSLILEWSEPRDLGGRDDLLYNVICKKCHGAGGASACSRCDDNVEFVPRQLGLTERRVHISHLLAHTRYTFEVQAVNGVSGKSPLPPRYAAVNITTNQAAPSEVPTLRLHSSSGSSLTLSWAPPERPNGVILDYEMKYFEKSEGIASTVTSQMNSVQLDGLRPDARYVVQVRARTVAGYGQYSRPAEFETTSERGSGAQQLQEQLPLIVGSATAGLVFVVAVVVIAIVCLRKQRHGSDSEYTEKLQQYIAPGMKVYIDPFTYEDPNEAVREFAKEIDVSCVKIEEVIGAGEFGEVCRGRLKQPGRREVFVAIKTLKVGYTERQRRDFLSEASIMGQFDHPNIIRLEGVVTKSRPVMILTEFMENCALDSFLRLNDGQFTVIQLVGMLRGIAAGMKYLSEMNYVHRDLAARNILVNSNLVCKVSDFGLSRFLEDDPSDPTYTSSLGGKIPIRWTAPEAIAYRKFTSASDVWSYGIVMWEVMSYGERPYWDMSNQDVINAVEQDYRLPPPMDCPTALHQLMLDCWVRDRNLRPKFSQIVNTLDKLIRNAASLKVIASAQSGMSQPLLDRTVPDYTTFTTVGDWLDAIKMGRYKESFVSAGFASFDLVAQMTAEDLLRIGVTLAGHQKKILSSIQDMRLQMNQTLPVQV
# [5] = target: T3, Ephrin type-B receptor 3 (Homo sapiens); details: at 10 µM
# [6] = target: T4, Ephrin type-B receptor 4 (Homo sapiens) (UniProt P54760); details: at 1 µM
# T4 sequence (whole entry): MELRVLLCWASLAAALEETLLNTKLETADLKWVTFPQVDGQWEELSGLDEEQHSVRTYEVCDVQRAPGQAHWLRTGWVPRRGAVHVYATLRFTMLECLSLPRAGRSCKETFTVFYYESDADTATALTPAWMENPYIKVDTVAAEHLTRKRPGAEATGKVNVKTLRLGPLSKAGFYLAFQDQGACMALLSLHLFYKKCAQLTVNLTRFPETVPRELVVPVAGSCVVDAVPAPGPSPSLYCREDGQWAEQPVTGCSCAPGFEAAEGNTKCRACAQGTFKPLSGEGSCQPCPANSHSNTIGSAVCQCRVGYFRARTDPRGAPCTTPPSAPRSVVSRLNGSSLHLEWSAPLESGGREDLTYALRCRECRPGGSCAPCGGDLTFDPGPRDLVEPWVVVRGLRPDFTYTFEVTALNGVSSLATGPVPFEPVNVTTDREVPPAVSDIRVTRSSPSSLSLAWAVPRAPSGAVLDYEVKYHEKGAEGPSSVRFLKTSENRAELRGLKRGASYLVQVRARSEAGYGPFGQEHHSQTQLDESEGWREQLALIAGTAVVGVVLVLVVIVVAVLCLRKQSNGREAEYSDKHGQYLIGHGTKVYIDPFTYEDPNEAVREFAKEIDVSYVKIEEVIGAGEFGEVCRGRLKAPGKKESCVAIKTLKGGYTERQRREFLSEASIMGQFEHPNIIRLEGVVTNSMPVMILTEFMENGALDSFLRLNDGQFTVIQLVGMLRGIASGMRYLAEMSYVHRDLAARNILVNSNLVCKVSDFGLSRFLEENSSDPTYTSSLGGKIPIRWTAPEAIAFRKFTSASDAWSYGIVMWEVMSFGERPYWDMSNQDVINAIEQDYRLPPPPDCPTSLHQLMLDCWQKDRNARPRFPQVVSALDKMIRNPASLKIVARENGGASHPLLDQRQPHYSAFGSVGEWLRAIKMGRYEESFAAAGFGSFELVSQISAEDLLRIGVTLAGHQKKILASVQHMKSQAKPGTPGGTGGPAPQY
# [7] = target: T4, Ephrin type-B receptor 4 (Homo sapiens); details: at 10 µM
# [8] = target: Receptor tyrosine-protein kinase erbB-4 (Homo sapiens) (UniProt Q15303); details: at 1 µM
# Receptor tyrosine-protein kinase erbB-4 (Homo sapiens), sequence (Q15303 whole entry): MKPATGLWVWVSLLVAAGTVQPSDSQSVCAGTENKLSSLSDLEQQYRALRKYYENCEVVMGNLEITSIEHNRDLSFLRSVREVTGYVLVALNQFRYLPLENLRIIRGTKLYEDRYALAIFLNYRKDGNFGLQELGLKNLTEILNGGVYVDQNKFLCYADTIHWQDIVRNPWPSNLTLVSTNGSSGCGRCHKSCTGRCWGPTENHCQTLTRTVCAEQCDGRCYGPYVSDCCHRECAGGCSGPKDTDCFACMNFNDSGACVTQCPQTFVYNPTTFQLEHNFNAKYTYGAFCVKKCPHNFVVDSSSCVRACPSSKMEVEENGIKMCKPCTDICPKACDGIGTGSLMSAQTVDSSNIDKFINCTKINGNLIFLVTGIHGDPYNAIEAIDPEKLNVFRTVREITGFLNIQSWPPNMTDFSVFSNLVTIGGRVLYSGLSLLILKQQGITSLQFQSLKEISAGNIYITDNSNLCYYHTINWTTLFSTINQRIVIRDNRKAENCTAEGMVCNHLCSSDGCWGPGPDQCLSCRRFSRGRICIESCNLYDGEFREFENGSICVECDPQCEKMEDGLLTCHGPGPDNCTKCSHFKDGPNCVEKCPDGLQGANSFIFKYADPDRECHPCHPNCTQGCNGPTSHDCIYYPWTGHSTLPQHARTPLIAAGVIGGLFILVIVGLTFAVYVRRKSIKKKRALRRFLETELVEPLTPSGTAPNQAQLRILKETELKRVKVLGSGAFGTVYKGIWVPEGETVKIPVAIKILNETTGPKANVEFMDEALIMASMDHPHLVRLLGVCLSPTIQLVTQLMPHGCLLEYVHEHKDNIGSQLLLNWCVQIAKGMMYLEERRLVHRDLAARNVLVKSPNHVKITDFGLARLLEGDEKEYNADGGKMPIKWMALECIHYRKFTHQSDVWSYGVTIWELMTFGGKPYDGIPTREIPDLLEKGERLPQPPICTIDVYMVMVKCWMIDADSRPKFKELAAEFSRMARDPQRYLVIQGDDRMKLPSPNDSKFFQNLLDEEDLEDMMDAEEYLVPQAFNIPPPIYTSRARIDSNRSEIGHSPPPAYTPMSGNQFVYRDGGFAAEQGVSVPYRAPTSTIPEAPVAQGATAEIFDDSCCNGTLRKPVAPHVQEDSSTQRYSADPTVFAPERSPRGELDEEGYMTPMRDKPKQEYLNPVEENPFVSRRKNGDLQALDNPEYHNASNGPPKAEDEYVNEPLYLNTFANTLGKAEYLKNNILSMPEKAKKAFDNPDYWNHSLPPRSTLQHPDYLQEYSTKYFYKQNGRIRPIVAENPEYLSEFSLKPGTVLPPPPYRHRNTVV
# [9] = target: Receptor tyrosine-protein kinase erbB-4 (Homo sapiens) (UniProt Q15303); details: at 10 µM
# [10] = target: Focal adhesion kinase 1 (Homo sapiens) (UniProt Q05397); details: at 1 µM
# Focal adhesion kinase 1 (Homo sapiens), sequence (Q05397 2-1052 limits assumed): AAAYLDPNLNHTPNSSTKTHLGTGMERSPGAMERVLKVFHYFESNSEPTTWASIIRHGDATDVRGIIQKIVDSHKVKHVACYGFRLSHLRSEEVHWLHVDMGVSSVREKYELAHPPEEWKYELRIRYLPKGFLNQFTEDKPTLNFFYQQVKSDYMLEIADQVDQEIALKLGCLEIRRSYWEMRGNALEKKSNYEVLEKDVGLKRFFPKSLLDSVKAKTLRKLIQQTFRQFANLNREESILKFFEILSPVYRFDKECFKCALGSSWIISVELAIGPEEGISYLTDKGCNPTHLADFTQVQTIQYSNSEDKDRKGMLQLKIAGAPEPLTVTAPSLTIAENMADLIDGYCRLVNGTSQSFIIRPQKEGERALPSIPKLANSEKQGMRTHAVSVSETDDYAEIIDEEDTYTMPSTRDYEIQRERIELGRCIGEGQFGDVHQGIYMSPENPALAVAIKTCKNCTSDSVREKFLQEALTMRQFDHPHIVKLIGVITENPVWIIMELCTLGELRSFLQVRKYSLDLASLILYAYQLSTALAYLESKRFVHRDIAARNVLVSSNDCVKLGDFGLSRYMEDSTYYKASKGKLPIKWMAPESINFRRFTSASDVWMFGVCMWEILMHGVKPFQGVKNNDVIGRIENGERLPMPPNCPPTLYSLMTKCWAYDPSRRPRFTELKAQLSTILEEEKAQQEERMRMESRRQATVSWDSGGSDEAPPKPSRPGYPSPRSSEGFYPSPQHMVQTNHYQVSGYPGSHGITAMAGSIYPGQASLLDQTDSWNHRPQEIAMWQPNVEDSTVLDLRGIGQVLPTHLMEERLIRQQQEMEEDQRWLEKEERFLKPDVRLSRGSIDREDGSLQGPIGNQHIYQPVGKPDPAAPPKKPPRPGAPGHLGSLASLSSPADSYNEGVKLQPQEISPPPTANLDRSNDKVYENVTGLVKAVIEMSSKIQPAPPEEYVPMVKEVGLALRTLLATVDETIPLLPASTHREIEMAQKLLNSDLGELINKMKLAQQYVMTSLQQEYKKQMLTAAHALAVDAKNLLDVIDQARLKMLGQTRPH
structure (smiles),measurement,setting,value
NC(=O)Nc1sc(-c2ccc(F)cc2)cc1C(N)=O,residual activity,[1],0%
same,residual activity,[2],93%
same,residual activity,[3],19%
same,residual activity,[4],117% (inactive)
same,residual activity,[5],117%
same,residual activity,[6],49%
same,residual activity,[7],6%
same,residual activity,[8],91%
same,residual activity,[9],59%
same,residual activity,[10],68%
